Test results: PubChem BioAssay

system: Human papillomavirus type 1a protein E7 (residues 44-93); assay: small molecules binding HPV E7 44-93 – biochemical, small-molecule microarray, residues 44-93, 635 nm fluorescence, primary screen (AID 1108); conditions: fluorescence 635 nm, higher = more signal;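 further: E7 fragment applied at 1 µg/mL in TBST for 1 h at 4 C; score combines spot fluorescence with its signal to noise ratio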

SMILES | composite z-score
COc1cc2c(cc1O)C=[N+](Cc1cccc(OC(F)(F)F)c1)CC2 | -1.28
CCOC(=O)C=Cc1cc([N+](=O)[O-])ccc1O | 0.0311
N#Cc1ccc(NN2C(C(O)c3c(F)cccc3Cl)C=CC3C(=O)N(c4ccccc4)C(=O)C32)cc1 (stereo unspecified) | 1.47
O=C1O[C@H](c2ccccc2)[C@H](c2ccccc2)N2[C@H]1[C@@H](C(=O)NC[C@H](O)c1ccccc1)[C@]1(C(=O)Nc3ccccc31)[C@H]2c1ccc(OCCO)cc1 | 1.38
O=C1c2ccccc2[C@](Cc2ccccc2I)(C(=O)NC2CC2)[C@H](c2ccc(CO)cc2)N1C1CCCCC1 | 1.46
CC(C)C[C@@H]1NC(=O)[C@@H]2C[C@H](C(=O)NCCCCCN)[C@H](c3cccc(OCCO)c3)N2C1=O | 0.828
CCCCCN1CC=CC23O[C@@H]4/C=C\CCCOC(=O)C4[C@H]2C(=O)N(C(CO)C(C)C)[C@@H]3C1=O (stereo partly specified) | -0.453
O=C(NCc1ccc(F)cc1)[C@H]1C[C@H]2C(=O)N[C@@H](Cc3ccccc3)C(=O)N2[C@H]1c1ccc(O)cc1 | 0.335
COCC(=C=CC[C@@H](O)c1ccccc1OCCO)C[C@@H](O)c1cc(Cl)cc(Cl)c1O | 1.44
COCCOC(=O)N1C(=O)[C@@]2(c3cc(C#CC4=CCCCC4)ccc31)[C@H](C(N)=O)[C@H]1C(=O)O[C@H](c3ccccc3)[C@H](c3ccccc3)N1[C@@H]2c1ccc(OCCO)cc1 | -0.71
O=C1OCCC/C=C\[C@H]2OC34C=CCN(Cn5nnc6ccccc65)C(=O)[C@H]3N(CCO)C(=O)[C@@H]4C12 (stereo partly specified) | -0.249
C=CCOC(=O)[C@H]1[C@@H]2C(=O)O[C@@H](c3ccccc3)[C@@H](c3ccccc3)N2[C@@H](c2ccc(OCCOC(=O)[C@@H]3C[C@@H]4C(=O)N5CCC[C@H]5C(=O)N4[C@@H]3c3cccc(OCCO)c3)cc2)[C@]12C(=O)Nc1ccccc12 | 0.862
CCCCCCC#C[Si](O[C@H](c1ccccc1)c1cn([C@H](CO)Cc2ccccc2)nn1)(C(C)C)C(C)C | 0.205
COc1ccc([Si](C)(C)[C@H]2[C@H](CC(=O)N3CCC[C@H]3CO)O[C@@]3(C(=O)N(Cc4cccc(N5C(=O)c6cccc7cccc5c67)c4)c4ccccc43)[C@@H]2C)cc1 | 1.34
CC(C)C[C@@H]1NC(=O)[C@H]2C[C@@H](C(=O)NCCCCCCN(C)C)[C@@H](c3ccc(O)cc3)N2C1=O | 1.09
CN1C(=O)C2C=CC(C(O)C3CC=CCC3)N(NC(=O)OC(C)(C)C)C2C1=O (stereo unspecified) | 0.696
O=C1OCCC/C=C\[C@H]2OC34C=CCN(CCN5CCOCC5)C(=O)[C@H]3N(CCCO)C(=O)[C@@H]4C12 (stereo partly specified) | -0.941
Cc1ccc(S[C@]2(C(=O)NCC(F)(F)F)CC(=O)N(C(C)C)[C@@H]2c2ccc(CO)cc2I)cc1 | -0.554

SMILES | composite z-score
CCCCCN1CC=CC23O[C@@H]4/C=C\CCCOC(=O)C4[C@H]2C(=O)N(CCCO)[C@@H]3C1=O (stereo partly specified) | 0.626
CN(C)C(=O)[C@]1(Cc2ccccc2N=[N+]=[N-])N=C(c2ccc(OCCCO)cc2)O[C@@H]1c1ccccc1 | 1.08
COCCOC(=O)N1C(=O)[C@@]2(c3cc(C#CC4=CCCCC4)ccc31)[C@H](C(=O)Nc1nc3ccccc3s1)[C@H]1C(=O)O[C@H](c3ccccc3)[C@H](c3ccccc3)N1[C@@H]2c1ccccc1OCCO | 1.42
CN1C(=O)C2C=CC(C(O)c3cccs3)N(Nc3ccccc3)C2C1=O (stereo unspecified) | 0.548
CCc1oc(CC[C@@H](CO)NC(=O)NCCn2cc(C3(O)CCCCC3)nn2)c(C(=O)OC)c1C(=O)OC | 0.814
C=C[C@H](COC(C)=O)N(C(=O)OC(C)(C)C)S(=O)(=O)c1ccc(Br)cc1 | 0.4
C[N+](C)(C)CCCCNC(=O)[C@H]1C[C@H]2C(=O)N[C@@H](Cc3ccccc3)C(=O)N2[C@H]1c1ccc(O)cc1 | -0.0021
CCOC(=O)[C@H]1C/C=C/C[C@H](C(=O)OCC)C(=O)O[C@H]2[C@@H](OC)O[C@H](CO)[C@@H](OC(=O)Nc3cccc(F)c3)[C@@H]2OC1=O | 1.14
NCCCCCNC(=O)[C@@H]1C[C@@H]2C(=O)N[C@@H](Cc3ccccc3)C(=O)N2[C@@H]1c1cccc(OCCO)c1 | 0.762
C=CCOC(=O)[C@H]1[C@@H]2C(=O)O[C@@H](c3ccccc3)[C@@H](c3ccccc3)N2[C@@H](c2ccc(OCCOC(=O)[C@@H]3C[C@@H]4C(=O)N[C@@H](CCCCN(C)C)C(=O)N4[C@@H]3c3ccc(O)cc3)cc2)[C@]12C(=O)Nc1ccc(I)cc12 | -0.562
CC(C)C[C@H]1NC(=O)[C@@]23C(=O)N[C@@H](Cc4ccccc4)C2[C@H](C)[C@@]2(C)O[C@H]2C3/C=C/C/C=C\CNC(=O)[C@H](Cc2ccccc2)NC1=O (stereo partly specified) | 1.06
CCOC(=O)[C@H]1CC=C2CC1C(=O)N1CCC[C@@H]1[C@@H]2O[Si](C)(C)C(C)(C)C (stereo partly specified) | -0.404
COc1ccc([Si](C)(C)[C@H]2[C@H](CC(=O)N3Cc4ccccc4C[C@H]3CO)O[C@@]3(C(=O)N(Cc4ccc(N5CCC5=O)cc4)c4ccccc43)[C@@H]2C)cc1 | 1.37
O=C1C2C=CC(C(O)C(c3ccccc3)c3ccccc3)N(n3cnnc3)C2C(=O)N1Cc1ccccc1 (stereo unspecified) | 1.24
O=C(O)[C@@]1(CCS(=O)(=O)c2ccccc2)COC(c2ccc(OCCCO)cc2)=N1 | 0.182
C[C@]1(C(=O)NC2CC2)c2ccccc2C(=O)N(Cc2cc(C(F)(F)F)cc(C(F)(F)F)c2)[C@H]1c1ccc(CO)cc1 | 1.29
CCCC[C@@H]1C[C@H]1[C@@H](NC(=O)c1ccco1)c1ccc(C(=O)OC)cc1 | 0.0703
O=C1O[C@H](c2ccccc2)[C@H](c2ccccc2)N2[C@H]1[C@@H](C(=O)Nc1nc3ccccc3s1)[C@]1(C(=O)Nc3ccc(C#CCCO)cc31)[C@H]2c1ccc(OCCO)cc1 | 1.39
